Common to all, as to test: NCI-60 one-dose screen, 48 h (100 = growth as untreated, 0 = no growth, -100 = all killed)
Assay [1] concerns HCT-15 colon. The following applies: 10 µM unless noted.
Assay [2] deals with HT29 colon. The following applies: 10 µM unless noted.
In assay [3] the test system is SNB-75 CNS. The following applies: 10 µM unless noted.
The test system of assay [4] is SNB-19 CNS. The following applies: 10 µM unless noted.
Assay [5] concerns U251 CNS. The following applies: 10 µM unless noted.
Assay [6] has as its system PC-3 prostate. The following applies: 10 µM unless noted.
The subject of assay [7] is SK-MEL-5 melanoma. The following applies: 10 µM unless noted.
The subject of assay [8] is UACC-62 melanoma. The following applies: 10 µM unless noted.
The subject of assay [9] is LOX IMVI melanoma. As to conditions: 10 µM unless noted.
Assay [10] relates to SK-MEL-28 melanoma. As to conditions: 10 µM unless noted.
In assay [11] the test system is SK-MEL-2 melanoma. The following applies: 10 µM unless noted.
In assay [12] the test system is EKVX NSCLC. The following applies: 10 µM.
Assay [13] concerns SN12C renal. As to conditions: 10 µM unless noted.
For assay [14], the system named is UO-31 renal. As to conditions: 10 µM unless noted.
For assay [15], the system named is TK-10 renal. As to conditions: 10 µM unless noted.
For assay [16], the system named is ACHN renal. As to conditions: 10 µM unless noted.
Assay [17] concerns CAKI-1 renal. The following applies: 10 µM unless noted.
Assay [18] concerns A498 renal. As to conditions: 10 µM unless noted.
The subject of assay [19] is CCRF-CEM leukemia. As to conditions: 10 µM.
In assay [20] the test system is MOLT-4 leukemia. The following applies: 10 µM unless noted.

Structures are written as SMILES. About 83,000 compounds went through this panel and 20% of them were active in at least one assay; those are over-represented in the sample as a whole.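 Compound tested at a single concentration for 48 hours in 96-well plates; a percent growth value below 10 was scored as active.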 Values without a mark were called inactive. Calls of active or inactive are those of the source.

Turning to `COc1cc(CCNc2cnc3cc(N)cc(N)c3n2)cc(OC)c1`, the growth in [1] is 104%; in assay [2], 100%; in [3], 98.8%; in assay [4], 111%; in assay [5], 104%; in assay [6], 118%. The growth in [7] is 103%; in assay [8], 109%; in assay [9], 108%; in [10] it was 61%; in [11], 104%; in [12], 123%. Further, the growth in [13] is 107%; in [14], 90.9%; in assay [15], 116%; in assay [16] it was 106%; in assay [17], 129%; in assay [18] it was 107%. Also, the growth in assay [19] was -52.5% (active); in assay [20], 5.61% (active).

With `COCn1c(C(=O)OC)cc2oc(/C=C3/SC(=S)N(N)C3=O)cc21`, the growth in [1] was 105%; in assay [2], 97.2%; in assay [3] it was 64.6%; in [4], 97.2%; in [5], 75.8%; in assay [6] it was 57.2%. Further, the growth is 91.7% in assay [7]; 94% in assay [8]; 87.3% in [9]; 92.9% in assay [10]; 96.9% in [11]; 91.8% in assay [12]. The growth in assay [13] was 121%; in assay [14] it was 95.7%; in assay [15], 101%; in assay [16], 110%; in [17] it was 87.3%; in [18], 54%. For the same compound, the results for the growth in assay [19] and in [20] were 98.1% and 68.6%, respectively.

As for `O=C(/C=C/c1ccc(Br)cc1)c1ccccc1`, the growth was 72.5% in assay [1]; 69.8% in assay [2]; 101% in assay [3]; 86.9% in assay [4]; 69% in assay [5]; 82% in [6]. Besides, the growth in [7] is 95.3%; in assay [8], 92.2%; in [9], 59.6%; in assay [10] it was 109%; in assay [11], 103%; in assay [12], 109%. Moreover, the growth was 91.6% in [13]; 80.3% in assay [14]; 64% in assay [15]; 100% in assay [16]; 101% in [17]; 77.4% in assay [18]. The growth in [19] is 81.6%; in assay [20] it was 92.3%.

For the compound `Cc1ccc2c(c1)C(=O)CCS2`, the growth in assay [1] was 90.8%; in [2] it was 103%; in assay [3], 80.8%; in assay [4], 111%; in assay [5] it was 92.9%; in assay [6] it was 101%. Further, the growth was 104% in [7]; 97.4% in assay [8]; 95% in [9]; 102% in assay [10]; 119% in assay [11]; 100% in assay [12]. For the same compound, the growth is 101% in assay [13]; 83.8% in assay [14]; 90.8% in assay [15]; 107% in assay [16]; 99% in [17]; 82.8% in [18]. In addition, the growth in assay [19] was 109%; in assay [20], 118%.

Consider `CCOP1(=O)CC(C)=C(Cl)C(P(=O)(O)O)C1` (stereo not given), for which the growth is 98.3% in assay [1]; 104% in assay [2]; 82.4% in [3]; 106% in [4]; 99.7% in assay [5]; 95.6% in [6]. Also, the growth in assay [7] was 109%; in [8] it was 95.5%; in assay [9] it was 94.1%; in assay [10], 93.7%; in assay [11] it was 109%; in [12], 102%. Also, the growth in assay [13] is 99.3%; in assay [14], 42.5%; in assay [15], 117%; in assay [16], 101%; in assay [17] it was 110%; in assay [18], 113%. Further, the growth in assay [19] is -35.6% (active); in assay [20], 89.9%.

For the compound `Cc1ccc(C(C)C)c(OCc2ccc(C(=O)N/N=C/c3cccc(O)c3O)cc2)c1`, the growth is 13.4% in assay [1]; 39.6% in assay [2]; 44.7% in [3]; 45.6% in [4]; 28.3% in assay [5]; 39.4% in assay [6]. Moreover, the growth is 38.6% in [7]; 30.8% in [8]; -12.3% (active) in assay [9]; 42.8% in assay [10]; 71.5% in assay [11]; 49.1% in assay [12]. For the same compound, the growth in assay [13] was 35%; in assay [14], 16.1%; in [15] it was 74%; in [16], 12.8%; in assay [17] it was 31.6%; in assay [18], 90.2%. For the same compound, the growth in [19] is 6.92% (active); in [20] it was 7.88% (active).

In the case of `COc1ccccc1Cn1cc2c(c1)-c1oncc1CC2`, the growth in assay [1] was 15.7%; in assay [2], 9.87% (active); in [3] it was 13.7%; in [4], 38.3%; in assay [5] it was 28.4%; in [6] it was 25.4%. The growth is 18% in assay [7]; 54.6% in assay [8]; 37.5% in [9]; 55.3% in [10]; 35.6% in assay [11]; 20.8% in assay [12]. Moreover, the growth in assay [13] is 39%; in assay [14] it was 31.6%; in [15], 65.6%; in [16] it was 55.5%; in assay [17] it was 9.72% (active); in assay [18], 29.2%. The growth in assay [19] is 17.6%; in [20], 25.6%.

Turning to `CC([C@H]1CCC2C3CCC4C[C@@H](N)CC[C@]4(C)C3CC[C@@]21C)N(C)C` (stereo not given in full), the growth is 3.11% (active) in assay [1]; 15.1% in [2]; 55.8% in [3]; 98.7% in assay [4]; 65.9% in [5]; 64.5% in assay [6]. The growth in assay [7] is -47.8% (active); in [8], 50.9%; in [9], 17.5%; in [10], -26.6% (active); in assay [11], 91.7%; in assay [12], 69.4%. Moreover, the growth in assay [13] is 75.8%; in [14], -4.26% (active); in assay [15], 109%; in [16], 78.1%; in assay [17], 48.8%; in assay [18], 89.4%. In addition, the growth was 42.3% in assay [19] and 38.6% in [20].

For the origin of these results see PubChem BioAssay (NCI).
